Laboratory results: ChEMBL document CHEMBL1961873, “Compounds: GSK PKIS; Assays: Nanosyn kinase panel” (2012)

What was measured:
[1] = target: Dual specificity protein kinase CLK3 (Homo sapiens) (UniProt P49761); settings: at 1 µM;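 also: each value is the mean inhibition of CLK3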
[2] = target: Dual specificity tyrosine-phosphorylation-regulated kinase 1A (Homo sapiens) (UniProt Q13627); settings: at 0.1 µM
[3] = target: Dual specificity tyrosine-phosphorylation-regulated kinase 1A (Homo sapiens) (UniProt Q13627); settings: at 1 µM
[4] = target: Dual specificity tyrosine-phosphorylation-regulated kinase 1B (Homo sapiens) (UniProt Q9Y463); settings: at 0.1 µM
Sequence of Dual specificity tyrosine-phosphorylation-regulated kinase 1B (Homo sapiens) (Q9Y463 whole entry, looked up): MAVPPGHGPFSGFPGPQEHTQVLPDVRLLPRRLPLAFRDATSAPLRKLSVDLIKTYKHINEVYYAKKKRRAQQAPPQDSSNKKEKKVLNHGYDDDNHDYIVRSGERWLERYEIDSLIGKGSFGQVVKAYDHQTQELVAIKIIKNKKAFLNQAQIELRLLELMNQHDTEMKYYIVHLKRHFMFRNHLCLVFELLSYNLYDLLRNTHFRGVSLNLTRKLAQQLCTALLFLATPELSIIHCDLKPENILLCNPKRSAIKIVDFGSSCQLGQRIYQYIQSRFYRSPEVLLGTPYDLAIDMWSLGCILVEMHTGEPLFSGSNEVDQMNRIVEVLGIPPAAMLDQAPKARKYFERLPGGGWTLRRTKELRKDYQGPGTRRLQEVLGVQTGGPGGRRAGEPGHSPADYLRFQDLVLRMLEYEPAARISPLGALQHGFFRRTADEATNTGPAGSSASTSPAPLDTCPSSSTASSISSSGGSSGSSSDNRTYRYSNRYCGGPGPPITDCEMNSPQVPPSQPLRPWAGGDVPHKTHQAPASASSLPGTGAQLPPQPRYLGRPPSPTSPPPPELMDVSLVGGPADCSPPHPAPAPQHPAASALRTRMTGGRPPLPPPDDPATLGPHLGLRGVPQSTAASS

[5] = target: Dual specificity tyrosine-phosphorylation-regulated kinase 1B (Homo sapiens) (UniProt Q9Y463); settings: at 1 µM
[6] = target: T1, Dual specificity tyrosine-phosphorylation-regulated kinase 2 (Homo sapiens) (UniProt Q92630); settings: at 0.1 µM
T1 sequence (whole entry): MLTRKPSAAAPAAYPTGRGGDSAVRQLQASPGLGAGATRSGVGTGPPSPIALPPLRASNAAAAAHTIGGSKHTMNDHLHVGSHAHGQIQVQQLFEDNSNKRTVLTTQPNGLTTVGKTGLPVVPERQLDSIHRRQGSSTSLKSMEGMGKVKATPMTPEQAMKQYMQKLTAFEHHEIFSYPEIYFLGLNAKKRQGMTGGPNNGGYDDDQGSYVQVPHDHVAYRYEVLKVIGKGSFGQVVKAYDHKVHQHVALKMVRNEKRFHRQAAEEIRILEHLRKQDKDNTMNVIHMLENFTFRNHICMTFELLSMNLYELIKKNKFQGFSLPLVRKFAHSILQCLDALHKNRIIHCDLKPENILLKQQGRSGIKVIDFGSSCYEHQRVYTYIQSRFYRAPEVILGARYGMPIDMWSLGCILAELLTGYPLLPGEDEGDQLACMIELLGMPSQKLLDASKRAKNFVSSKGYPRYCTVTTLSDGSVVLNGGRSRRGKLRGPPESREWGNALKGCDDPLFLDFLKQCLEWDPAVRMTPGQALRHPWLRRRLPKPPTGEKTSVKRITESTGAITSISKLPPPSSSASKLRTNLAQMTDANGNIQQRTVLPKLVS

[7] = target: T1, Dual specificity tyrosine-phosphorylation-regulated kinase 2 (Homo sapiens); settings: at 1 µM
[8] = target: Glycogen synthase kinase-3 alpha (Homo sapiens) (UniProt P49840); settings: at 0.1 µM
Sequence of Glycogen synthase kinase-3 alpha (Homo sapiens) (P49840 2-483 limits assumed): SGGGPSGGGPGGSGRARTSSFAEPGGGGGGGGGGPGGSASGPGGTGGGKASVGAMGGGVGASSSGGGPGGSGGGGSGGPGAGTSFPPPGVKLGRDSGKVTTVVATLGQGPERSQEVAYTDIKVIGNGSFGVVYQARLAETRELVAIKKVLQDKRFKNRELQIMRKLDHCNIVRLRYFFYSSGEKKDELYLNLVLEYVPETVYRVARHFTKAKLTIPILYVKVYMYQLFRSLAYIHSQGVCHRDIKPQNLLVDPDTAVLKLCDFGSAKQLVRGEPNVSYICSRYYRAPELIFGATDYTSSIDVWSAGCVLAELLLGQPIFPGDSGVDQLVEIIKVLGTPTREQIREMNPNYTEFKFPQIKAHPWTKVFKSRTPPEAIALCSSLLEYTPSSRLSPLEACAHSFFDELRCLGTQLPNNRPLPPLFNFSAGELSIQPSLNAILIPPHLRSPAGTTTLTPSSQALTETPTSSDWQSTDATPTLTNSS

[9] = target: Glycogen synthase kinase-3 alpha (Homo sapiens) (UniProt P49840); settings: at 1 µM
[10] = target: Glycogen synthase kinase-3 beta (Homo sapiens) (UniProt P49841); settings: at 0.1 µM;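 also: values are mean percent inhibition of GSK3B activity, from the GSK Published Kinase Inhibitor Set (PKIS) screening dataset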
Sequence of Glycogen synthase kinase-3 beta (Homo sapiens) (P49841 whole entry, looked up): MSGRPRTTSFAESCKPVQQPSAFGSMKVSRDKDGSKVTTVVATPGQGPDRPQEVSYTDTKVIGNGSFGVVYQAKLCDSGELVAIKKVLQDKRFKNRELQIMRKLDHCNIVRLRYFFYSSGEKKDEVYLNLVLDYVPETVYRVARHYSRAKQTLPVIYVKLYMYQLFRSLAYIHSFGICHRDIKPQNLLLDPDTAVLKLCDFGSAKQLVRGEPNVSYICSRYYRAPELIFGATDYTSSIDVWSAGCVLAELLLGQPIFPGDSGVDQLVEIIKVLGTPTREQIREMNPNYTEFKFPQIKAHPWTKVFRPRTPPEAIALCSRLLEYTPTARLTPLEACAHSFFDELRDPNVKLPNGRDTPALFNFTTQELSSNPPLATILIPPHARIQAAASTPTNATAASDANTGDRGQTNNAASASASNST

Sequence of Dual specificity protein kinase CLK3 (Homo sapiens) (P49761 whole entry, looked up): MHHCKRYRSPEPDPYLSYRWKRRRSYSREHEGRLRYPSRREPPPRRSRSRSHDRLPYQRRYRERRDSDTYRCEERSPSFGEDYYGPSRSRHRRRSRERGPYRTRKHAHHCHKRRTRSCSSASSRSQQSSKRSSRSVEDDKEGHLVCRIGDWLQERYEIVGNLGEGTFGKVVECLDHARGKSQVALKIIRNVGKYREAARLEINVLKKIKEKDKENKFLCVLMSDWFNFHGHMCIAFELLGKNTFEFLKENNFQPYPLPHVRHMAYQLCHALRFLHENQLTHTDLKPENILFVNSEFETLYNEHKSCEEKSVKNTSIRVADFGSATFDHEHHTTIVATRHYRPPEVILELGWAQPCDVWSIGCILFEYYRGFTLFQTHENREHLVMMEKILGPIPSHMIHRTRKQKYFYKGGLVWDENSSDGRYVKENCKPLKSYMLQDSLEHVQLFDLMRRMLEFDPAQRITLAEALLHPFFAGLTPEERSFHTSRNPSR

Structure (SMILES) | inhibition [1] [%] | inhibition [2] [%] | inhibition [3] [%] | inhibition [4] [%] | inhibition [5] [%] | inhibition [6] [%] | inhibition [7] [%] | inhibition [8] [%] | inhibition [9] [%] | inhibition [10] [%]
CS(=O)(=O)CCNCc1nc(-c2ccc3ncnc(Nc4ccc(F)c(Cl)c4)c3c2)cs1 | 0.43 | 0.63 | 1.24 | 0.27 | 1.63 | 0.37 | 2.12 | 1.3 | 3.03 | 1.2
CC1=C(C(=O)Nc2ccc3[nH]ncc3c2)C(c2ccc(Cl)c(Cl)c2)CC(=O)N1 (centres undefined) | 2.49 | -0.12 | 3.73 | 0.77 | 3.21 | 1.35 | 2.88 | 0.15 | 4.5 | -0.24
NC(=O)c1cccc(Nc2nccc(Nc3cccc4[nH]ncc34)n2)c1 | 8.54 | 3.35 | 22.1 | 5.54 | 28.3 | -1.74 | 7.45 | 8.87 | 42.1 | 8.67
Cc1ccc(C(=O)NC2CCCCC2)cc1-c1ccc(C(=O)NCC2CC2)cc1 | 1.19 | 0.7 | -0.59 | 0.96 | 0.46 | 1.77 | 1.81 | 1.78 | 1.84 | 1.78
CS(=O)(=O)Nc1ccc(N/C=C2\C(=O)Nc3ccccc32)cc1 | 1.06 | 0.92 | 10.4 | 3.56 | 13.9 | -1.66 | -0.97 | 7.94 | 19.6 | 6.71
Nc1ncnc2occ(-c3ccc(NC(=O)Nc4cccc(C(F)(F)F)c4)cc3)c12 |  | 3.42 | 6.79 | -0.28 | 1.94 | 3.2 | 2.85 | 3.15 | 9.54 | 2.89
CCn1c(-c2nonc2N)nc2cncc(C(=O)N3CC[C@H](N)C3)c21 | 1.82 | 12.7 | 49.4 | 7.9 | 44.4 | 15 | 59.5 | 3.29 | 19.3 | 2.36
Nc1nc(-c2ccccn2)c(-c2ccc3ncccc3n2)s1 | 4.76 | 7.05 | 18.3 | 3.14 | 8.56 | 2.04 | 4.58 | 3.86 | 12.8 | 3.76
Nc1nc(-c2ccc3c(c2)C(=Cc2cc(Br)c(O)c(Br)c2)C(=O)N3)cs1 | 2.88 | 1.71 | 4.89 | 1.38 | 3.44 | -2.46 | -0.96 | 0.62 | 4.94 | 0.83
COc1ccc(-c2coc3ncnc(N)c23)cc1 | 1.54 | 3.61 | 19.2 | -0.37 | 5.22 | 3.83 | 4.61 | 2.73 | 3.86 | 0.71
CNC(=O)c1cncc(/C=C/c2c(Cl)cccc2Cl)c1 | -3.4 | -1.12 | -1.12 | -1.13 | 3.55 | 3.17 | 6.98 | -0.55 | 3.81 | -1.21
O=C1Nc2ccc(C(=O)c3ccco3)cc2C1=Cc1cc(Cl)c(O)c(Cl)c1 | 63.8 | 40.5 | 78.3 | 47.4 | 81.5 | 3.34 | 13.4 | 24.5 | 70.1 | 31.1
CCn1c(-c2nonc2N)nc2cnc(Oc3cccc(NC(=O)c4ccc(OCCN5CCOCC5)cc4)c3)cc21 | 1.22 | 0.91 | 4.24 | 0.06 | 0.86 | 3.68 | 5.39 | 13.9 | 56.5 | 10.2
Cc1nnc(-c2ccc(C)c(-c3ccc(C(=O)Nc4cccc(C#N)c4)cc3)c2)o1 | 1.62 | 0.92 | 3.59 | 0.45 | 1.21 | 1.13 | 1.2 | 2.41 | 4.82 | 2.45
CC(C)=Cc1cccc2c1/C(=N/Nc1ccc(S(N)(=O)=O)cc1)C(=O)N2 | 1.83 | -1.42 | 2.34 | 0.57 | 5.61 | 0.58 | 2.29 | 13.8 | 53.5 | 7.42
Cc1cc(O)cc(C)c1/C=C/c1cncc(-c2nn[nH]n2)c1 | -1.62 | 1.17 | 2.98 | -1.94 | -1.27 | 2.24 | 3.95 | -2.04 | 3.03 | -2.15
CC(=O)Nc1cccc(C#Cc2cncnc2Nc2ccc(OCc3cccc(F)c3)c(Cl)c2)n1 | -0.85 | -0.63 | -0.35 | 1.51 | 2.18 | -0.79 | -0.95 | 0.36 | 1.39 | 1.37

Structure (SMILES) | inhibition [1] [%] | inhibition [2] [%] | inhibition [3] [%] | inhibition [4] [%] | inhibition [5] [%] | inhibition [6] [%] | inhibition [7] [%] | inhibition [8] [%] | inhibition [9] [%] | inhibition [10] [%]
CCn1c(-c2nonc2N)nc2cncc(C(=O)N3CCNCC3)c21 | 1.12 | 3.49 | 4.33 | 0.28 | -0.73 | 4.35 | 7.99 | 2.98 | 2.61 | 1.93
COc1cc2ncn(-c3cc(OCc4ccccc4Cl)c(C(N)=O)s3)c2cc1OC | 4.39 | 0.59 | 4.21 | 1.28 | 0.48 | 0.19 | 2.53 | 2.18 | 9.18 | 1.21
COc1ccc(-c2ccncc2)cc1C(N)=O | 0.61 | 3.91 | 6.95 | -1.51 | 2.44 | 3.8 | 9.87 | 3 | 4.53 | 2.89
NS(=O)(=O)c1ccc(N/N=C2\C(=O)Nc3ccc(C(=O)NCCc4c[nH]cn4)cc32)cc1 | 24.2 | 6.64 | 30.6 | 5.35 | 31.5 | 6.85 | 33.4 | 50.7 | 86.8 | 51
Cc1ccc(NC(=O)c2ccnc(N3CCCC3)c2)cc1-c1ccc(C(=O)NCC2CC2)cc1 | -1.68 | 0.13 | 4 | -2.86 | -0.97 | 2.77 | 3.11 | 1.33 | 5.65 | 0.07
Nc1ncnc2occ(-c3ccc(NC(=O)Nc4cc(C(F)(F)F)cc(C(F)(F)F)c4)cc3)c12 | 1.36 | 0.09 | 2.4 | 0.19 | 1.76 | 1.71 | 2.18 | 1.22 | 5.65 | 1.08
CCn1c(-c2nonc2N)nc2c(C#CC(C)(C)O)nc(OC[C@@H](N)c3ccccc3)cc21 | 0.8 | -0.38 | 5.33 | 1.06 | 4.19 | -1.52 | -0.54 | 37.4 | 78.5 | 32.1
COc1cc2ncn(-c3cc(O[C@@H](C)c4ccccc4Cl)c(C(N)=O)s3)c2cc1OC | 2.08 | 4.47 | 8.19 | -0.84 | 5.29 | 2.62 | 3.36 | 3.02 | 6.38 | 2.25
COc1cc(C=NNc2ncnc3c2cnn3-c2ccccc2)ccc1O | 9.46 | 4.3 | 28.8 | 1.97 | 11 | 5.08 | 23.7 | 47.7 | 79.2 | 41.6
CCCN1CCC=C(c2ccc(Nc3nc(Nc4ccccc4C(N)=O)c4cc[nH]c4n3)c(C)c2)C1 | 6.97 | 56.2 | 92.3 | 39.5 | 71.1 | 8.53 | 44.2 | 5.89 | 28.1 | 3.05
COc1cccc(-n2ncc3c(N/N=C/c4cccc(F)c4)ncnc32)c1 | -0.14 | 2.01 | 25.9 | -1.44 | 14.9 | 4.29 | 16.8 | 54.5 | 75.2 | 44.7
c1cnn2ncc(-c3ccnc(Nc4ccc5c(c4)OCCO5)n3)c2c1 | 52 | 79.6 | 87.6 | 80.6 | 88.9 | 10.7 | 50.8 | 75.6 | 92.5 | 74.4
CN(C)c1cc2c(Nc3ccc4nc(Cc5ccccc5)[nH]c4c3)ncnc2cn1 | 3 | 4.46 | 6.18 | 1.66 | 2.67 | 3.79 | 5.25 | 2.41 | 4.97 | 1.6
NC(=O)c1ccc(-c2nc(-c3ccccn3)c(-c3ccc4c(c3)OCO4)[nH]2)cc1 | 1.76 | 1.47 | 3.08 | -0.77 | 0.83 | 1.43 | 1.31 | 2.47 | 3.92 | 1.88
CS(=O)(=O)CCNCc1ccc(-c2ccc3ncnc(Nc4ccc(OCc5ccccc5)c(Cl)c4)c3c2)o1 | -0.47 | 2.24 | 1.73 | 1.31 | 2.67 | -0.23 | 1.41 | 1.58 | 4.24 | 2.15
COc1cc(C)c(NC(=O)CN(C)C)cc1Nc1nc(Nc2cccc(F)c2C(N)=O)c2cc[nH]c2n1 | 13.2 | 1.71 | 20 | 1.59 | 14.8 | 2.4 | 5.3 | -0.24 | 1.07 | -1.22
